For 39 molecules, growth results are on record in PubChem BioAssay (NCI).

Structures are written as SMILES. Several values for one entry are separate records, joined by “and”; a condition that tells them apart may be missing. Equal values may be shown once. This is part of a sample that, as a whole, favours compounds with a hit. Of some 83,000 tested, about 20% had one in any assay.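 The endpoint reported here, percent growth, reads 100 for growth as untreated, 0 for no net growth and -100 for all cells dead.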 Activity calls are given as the source filed them. How the source made its calls: active means growth percent below 10; inactive means the rest.

The subject of the experiment is HL-60(TB) leukemia. Description: NCI-60 one-dose screen, 48 h (100 = growth as untreated, 0 = no growth, -100 = all killed). Particulars: 10 µM unless noted.
With `N#CC1=C(N)Oc2c(sc3c(Br)cccc23)C1c1ccc(Cl)cc1` (centres undefined), the growth was -7.34% (active).
With `CC(O)c1cnc(/C=C2\SC(=S)N(Cc3ccccc3)C2=O)s1` (centres undefined), the growth is 20.4% (inactive).
Next, `Cn1cc(-c2csc(-c3c[nH]c4ccc(Br)cc34)n2)c2cnccc21`: -56.6% (active); `COc1cc2cc(Oc3ccc(NC(=O)Nc4ccc(Cl)c(Cl)c4)cc3)c(C)nc2cc1OC`: 9.64% (active); `CCCCCCNC(=O)Oc1ccc(/C(=C(\C)c2ccc(Cl)cc2)c2ccc(OCCN3CCCCC3)cc2)cc1`: -18.5% (active).
Next, `COc1ccc(NC(=O)c2ccoc2COc2ccccc2)cc1`: 96.9% (inactive); `COc1ccccc1/C=C/C(=O)/C=C/c1ccccc1O`: -5.37% (active).
Turning to `O=C(NC(=O)c1ccc(F)c(Cl)c1)NC1CC1`, the growth is 88.3% (inactive) and 89% (inactive).
Next, `COc1ccc(-c2nc3cc(C(=O)NCc4ccccc4)ccc3n2C2CCCCC2)cc1`: 71.1% (inactive); `NS(=O)(=O)c1ccc(C2C3=C(CCCC3=O)OC3=C2C(=O)c2ccccc2C3=O)cc1` (centres undefined): -40.5% (active); `CCNCCNc1cc(-c2ccc(Cl)cc2)c(C#N)c2nc3ccccc3n12`: -60.4% (active).
Next, `Cc1cc(C)nc(NS(=O)(=O)c2ccc(Nc3nc4nc(NCc5ccccc5)nc(-c5ccc(O)cc5)c4c(=O)[nH]3)cc2)n1`: 1.48% (active); `N[C@H]1CN(C(=O)c2cc3cc(Br)c(F)c(F)c3[nH]2)C[C@@H]1O`: 98.5% (inactive); `O=C(CN1C(=O)NC2NC(=O)NC21)N/N=C/c1ccccc1[N+](=O)[O-]` (centres undefined): 99.2% (inactive).
Turning to `Clc1ccc(C(Cn2ccnc2)OCc2ccsc2Cl)c(Cl)c1` (centres undefined), the growth was 6.05% (active).
Next, `OCC1C2C=CC(C2)C1CO` (centres undefined): 87.5% (inactive); `Cc1cc(C)cc(S(=O)(=O)n2ccc(-c3ccc4c(c3)CCC(C)(C)O4)n2)c1`: 99.8% (inactive); `COc1ccccc1-c1c(-c2ccc(Cl)cc2)c2cc3c(cc2[nH]c1=O)OCCO3`: 18.3% (inactive).
Next, `COC(=O)/C(=C\c1c(-c2ccccc2)[nH]c2ccccc12)S(C)(=O)=O`: 1.54% (active); `O=C(/C=C/c1cc2ccccc2[nH]c1=O)/C=C/c1cc2ccccc2[nH]c1=O`: 24.7% (inactive).
As for `N/C(=N\C(N)=N\c1nc2ccccc2s1)c1cccc(Br)c1`, the growth was 95.4% (inactive).
Next, `O=C(Nc1ccc(Br)cc1F)c1cc(Cl)ccc1O`: -42.4% (active); `C/C(=C\c1ccccc1)c1ccccn1`: 70.9% (inactive).
Next, `Cc1ccc(NC(=O)Nc2ccc(-c3cccnc3)cc2N2CCC(CO)CC2)cc1`: 13.9% (inactive); `CN1C2CCC1CN(c1cnc(C(=O)Nc3cc(F)cc4cccnc34)cn1)C2`: 5.69% (active).
Next, `Cc1ccc(C)c(C(O)(c2cc(C)ccc2C)C2(O)CCCCC2)c1`: 96.5% (inactive); `ClC/C=C/CSc1ncnc2nc[nH]c12`: 97.9% (inactive) and 95.6% (inactive); `Cc1cc(Br)nnc1Br`: 84.3% (inactive).
Take `COc1cc(-c2nc3cc(Cl)c(Cl)cc3[nH]2)ccc1OCC(=O)NN`: the growth was 82% (inactive).
Next, `CCCCCCCCCCCCCCNC(=O)Nc1ccc(Cl)c(Cl)c1`: 79.1% (inactive); `Cn1cc(C(=O)c2nc(-c3c[nH]c4ccccc34)no2)c2cc(F)ccc21`: -6.73% (active); `O=[N+]([O-])c1ccc(N2CCN(Cc3ccccc3)CC2)c2c1no[n+]2[O-]`: -33.2% (active).
On to `N#CCCN1CCN(CCC#N)C1=S`, for which the growth was 129% (inactive).
For `C1=C(N2CCCC2)CCC1`, the growth was 56.7% (inactive).
As to `COc1cc(C(=O)c2ccc3c(c2)OCO3)cc(OC)c1OC`, the growth was 1.04% (active) and 22.6% (inactive).
For `CCOC(=O)c1cnc2ccccc2c1Cl`, the growth was 122% (inactive).
With `CC(C)(C)[Si](C)(C)O[C@H]1C(=O)C=CN2CC=C[C@@H]12`, the growth was 89.5% [100 µM] (inactive).
As to `Nc1ccccc1SC(CC(=O)c1ccccc1)c1ccc([N+](=O)[O-])cc1` (centres undefined), the growth was 95.8% (inactive) and 74.9% (inactive).
Take `O=C1C2C3C=CC(O3)C2C(=O)N1Nc1ccccc1` (centres undefined): the growth was 102% (inactive).
